Measured values from ChEMBL document CHEMBL3433997, “St. Jude Leishmania screening dataset” (2016).

Assays:
Type in all cases: functional
[1] = molecular target: Solute carrier family 2, facilitated glucose transporter member 1 (Homo sapiens) (UniProt P11166); experiment: ST_JUDE_LEISH: Cytotoxicity at 2uM final concentration against transgenic Leishmania Mexicana promastigotes LmGLUT1 that are glucose transport deficient and complemented with the human glucose transporter GLUT1. Activity is measured by DNA content using SYBR green in vitro
[2] = molecular target: Hexose transporter 1 (Plasmodium falciparum) (UniProt O97467); experiment: ST_JUDE_LEISH: Cytotoxicity at 2uM final concentration against transgenic Leishmania Mexicana promastigotes LmPfHT that are glucose transport deficient and complemented with the Plasmodium falciparum hexose transporter. Activity is measured by DNA content using SYBR green in vitro
[3] = molecular target: Glucose transporter (Leishmania mexicana) (UniProt O61059); experiment: ST_JUDE_LEISH: Cytotoxicity at 2uM final concentration against transgenic Leishmania Mexicana promastigotes LmGT2 that are glucose transport deficient and complemented with the L. Mexicana glucose transporter 2. Activity is measured by DNA content using SYBR green in vitro

Sequence of Solute carrier family 2, facilitated glucose transporter member 1 (Homo sapiens) (P11166 whole entry): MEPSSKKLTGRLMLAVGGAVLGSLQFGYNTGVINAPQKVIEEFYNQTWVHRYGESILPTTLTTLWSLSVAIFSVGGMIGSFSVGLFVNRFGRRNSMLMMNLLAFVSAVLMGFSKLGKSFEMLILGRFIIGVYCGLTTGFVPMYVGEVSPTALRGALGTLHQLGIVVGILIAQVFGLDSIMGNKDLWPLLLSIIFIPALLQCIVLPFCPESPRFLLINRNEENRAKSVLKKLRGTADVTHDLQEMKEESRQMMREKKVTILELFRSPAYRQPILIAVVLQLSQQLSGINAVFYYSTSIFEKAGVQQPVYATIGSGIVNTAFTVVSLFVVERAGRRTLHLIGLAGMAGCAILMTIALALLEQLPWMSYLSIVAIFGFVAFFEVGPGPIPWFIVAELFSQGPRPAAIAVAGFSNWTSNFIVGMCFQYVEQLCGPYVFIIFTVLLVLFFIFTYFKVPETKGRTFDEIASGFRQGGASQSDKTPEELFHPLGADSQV

SMILES	inhibition [1] [%]	inhibition [2] [%]	inhibition [3] [%]
COCCN(C)CCCOc1cc2c(cc1OC)ncn2-c1cc(OCc2ccccc2C(F)(F)F)c(C(N)=O)s1	2.27	4.55	1.49
COc1ccc(-n2nc(C(=O)NCCC3=CCCCC3)c3ccccc3c2=O)cc1	0.62	-0.88	-0.39
Cc1nnc(-c2ccc3ccccc3c2)c2cn(-c3cccc([N+](=O)[O-])c3)nc12	5.1	3.95	3.91
Cc1ccc2c(O)c([N+](=O)[O-])c(O)nc2c1	-1.72	1.03	1.6
N#Cc1ccc2[nH]cc(CN3CCC4(CC3)CN(CCNCc3ccccc3)C(=O)O4)c2c1	4.35	4.4	-0.76
N#Cc1ccc(-c2ccc(C(=O)NCC3CCN(CCN4CCC(c5ccc6c(c5OCC(N)=O)CCCC6)CC4)CC3)cc2)cc1	-0.38	-0.09	2.54
O=C(c1ccc(Cl)cc1)C1CCCN(C2CCN(CCc3ccccc3)CC2)C1 (stereo unspecified)	12.5	17.3	13.8
Cc1ccc(C(=O)Nc2cccc(CN3CCCN(Cc4ccc(O)cc4)CC3)c2)s1	-2.38	0.41	2.88
CCOc1ccc2[nH]c(C)cc(=NN=Cc3ccccc3Cl)c2c1	12.3	8.94	5.71
C=Cc1sc(CNCCCNc2cc(=O)c3ccccc3[nH]2)c(C)c1Br	0.34	0.27	-0.58
O=C(Nc1ccc(-c2cccc(-c3nc4cc(C(F)(F)F)ccc4[nH]3)c2)cc1)c1csnn1	16.1	23.4	14.2
N=C(N)NC(=O)Nc1ccc(Cl)c(C(F)(F)F)c1	1.17	2.97	1.44
